In PubChem BioAssay (NCI):
Compounds without any hit were thinned out: in the full panel of roughly 79,000, 15% have a hit. Rule as the data show it: active = growth inhibition above about 70%; inactive = the rest.

Experiments:
[1] = NCI Yeast Anticancer Drug Screen. Data for the rad50 strain (AID 155);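 also: 0% = growth of vehicle-only cultures of the same strain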; conditions: S. cerevisiae rad50 strain growth inhibition; at 50.0 µM; stronger effect = higher value
Method in brief: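 Cells are treated with compound, grown, and their growth is then scored against vehicle-only cultures of the same repair-deficient yeast strain.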

[2] = NCI Yeast Anticancer Drug Screen. Data for the mec2-1 strain (AID 157); conditions: S. cerevisiae mec2-1 strain, at 50.0 µM, stronger effect = higher value
Method in brief: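 mec2-1 yeast strain, carrying an alteration in DNA damage repair or cell cycle control, was exposed to compounds; growth inhibition was measured relative to vehicle-treated controls.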

[3] = NCI Yeast Anticancer Drug Screen. Data for the sgs1 mgt1 strain (AID 161);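 also: 0% = growth of cultures given vehicle only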; conditions: S. cerevisiae sgs1 mgt1 strain, at 50.0 µM, stronger effect = higher value
Method in brief: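 Growth of a repair-deficient yeast mutant was monitored after compound treatment and expressed as inhibition relative to vehicle-treated cultures.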

[4] = NCI Yeast Anticancer Drug Screen. Data for the cln2 rad14 strain (AID 165);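 also: 0% = growth equal to vehicle treated cultures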; conditions: S. cerevisiae cln2 rad14 strain, at 50.0 µM, stronger effect = higher value
Method in brief: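 Yeast carrying cln2 and rad14 alterations (cell cycle control and DNA damage repair) were exposed to compounds. Growth inhibition was measured against vehicle-treated controls.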

[5] = NCI Yeast Anticancer Drug Screen. Data for the bub3 strain (AID 167); conditions: S. cerevisiae bub3 mutant strain, at 50.0 µM, stronger effect = higher value
Method in brief: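 Part of a panel of yeast mutants defective in DNA damage repair or cell cycle regulation. Each strain is grown with compound, and inhibition is calculated relative to solvent-treated cultures.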

[6] = NCI Yeast Anticancer Drug Screen. Data for the mlh1 rad18 strain (AID 175); conditions: S. cerevisiae mlh1 rad18 strain growth inhibition; at 50.0 µM; stronger effect = higher value
Method in brief: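 Growth inhibition of the yeast strain was measured after compound exposure and expressed relative to vehicle-treated controls. The strain carries defined defects in DNA damage repair.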

Measured: growth inhibition

CC12CC(=O)OC(Cc3ccccc31)O2 (centres undefined)
inactive: [1] -50.4% | [2] -27.1% | [3] -51.7% | [4] -1.25% | [5] -63.6% | [6] -40.5%

O=C(CCS(=O)(=O)CCC(=O)c1cccs1)c1cccs1
inactive: [1] 4.2% | [2] 10.3% | [3] 1.9% | [4] -4.15% | [5] -3.55% | [6] 15.6%

CN1CCC(O)(/C=C\C2(O)CCN(C)CC2)CC1
inactive: [1] -10.9% | [2] 21.7% | [3] 20.1% | [4] -3.95% | [5] 3.65% | [6] -22.1%

COc1cc(OC)c2[nH]c3c(c(=O)c2c1)C(=O)c1[nH]c2c(OC)cc(OC)cc2c(=O)c1C3=O
inactive: [1] 26.8% | [2] 4.55% | [3] 12.8% | [4] 17.4% | [5] -3.55% | [6] 19.9%

COC(=O)CCc1cc(=O)oc2c3c(cc(OC)c12)OC1OC(=O)CC31 (centres undefined)
inactive: [1] -24% | [2] -22.3% | [3] -19.1% | [4] 6.4% | [5] -20.1% | [6] -7.25%

COC(=O)C(CSSCC(C(=O)NC(Cc1ccccc1)C(=O)NCC(=O)OC(C)(C)C)N1C(=O)CCC1=O)NC(=O)OCc1ccccc1 (centres undefined)
inactive: [1] -29.2% | [2] 11.4% | [3] -5.45% | [4] -45.4% | [5] -51.4% | [6] 18.9%

CN(C(=O)C1(C(=O)C=[N+]=[N-])CC1)c1ccccc1
inactive: [1] -3.8% | [2] -4.4% | [3] -14.8% | [4] 1.3% | [5] -2.55% | [6] 7.3%

O=C(O)CCNCCO
inactive: [1] -3.5% | [2] 13.4% | [3] 5.1% | [4] -18.6% | [5] 20.1% | [6] 2.45%

O=C(c1ccccc1)[C@@H]1C[C@H](Sc2ccccc2)c2cc(Cl)ccc2N1
inactive: [1] 39.7% | [2] -10.5% | [3] 4.1% | [4] 23.8% | [5] 0.8% | [6] -3.5%

CCOC(=O)C(C#N)C1=CC(=O)C(=O)c2ccc(O)cc21 (centres undefined)
inactive: [1] -4.8% | [2] -7.65% | [3] -1.15% | [4] 27% | [5] 16.6% | [6] 0.45%

O=C(Nc1ccc(Cl)cc1Cl)C(=O)C(C(=O)c1ccncc1)C1OC(=O)c2ccccc21 (centres undefined)
inactive: [1] -1% | [2] -38.3% | [3] -29.2% | [4] 23.4% | [5] 7.95% | [6] -0.4%

Cc1cc2nc(CCC(=O)O)c(=O)[nH]c2cc1C
inactive: [1] -22.4% | [2] -24.6% | [3] -4.05% | [4] 13.8% | [5] -24% | [6] -28.8%

CC(=O)/C(=C/N1C(=O)CC(=O)NC1=S)C(=O)Nc1ccccc1
inactive: [1] -24.8% | [2] -26.5% | [3] -39.9% | [4] 3.85% | [5] -17.5% | [6] -20.7%

c1ccc(CNC(c2ccccc2)C(NCc2ccccc2)c2ccccc2)cc1 (centres undefined)
inactive: [1] -7.35% | [2] -0.75% | [3] -14.3% | [4] -38.4% | [5] 6.15% | [6] 10.2%

Cc1cccc(C2(C(=O)O)CCCC2)c1
inactive: [1] 14.7% | [2] -5.2% | [3] 15.9% | [4] 39% | [5] 24.3% | [6] 35.4%

Nc1ccc(S(=O)(=O)O)cc1[N+](=O)[O-]
inactive: [1] 4.4% | [2] 3.8% | [3] -3.75% | [4] 1% | [5] 5.8% | [6] 12.6%

CN(C)c1ccc(/C=C/C(=O)/C=C/c2ccc(N(C)C)cc2)cc1
inactive: [1] -13.5% | [2] -2% | [3] -13.8% | [4] 7.6% | [5] -12.2% | [6] -8.9%

C[C@@H]1OC(=O)N2CCCC(=C3SCCCS3)C12 (some centres undefined)
inactive: [1] 0.6% | [2] -0.05% | [3] -2.6% | [4] -25.1% | [5] 2.7% | [6] -12.2%

O=C(Nc1ccccc1)C1CC=C2CCC3OC(=O)C1C23 (centres undefined)
inactive: [1] -11.4% | [2] -16.7% | [3] -23.4% | [4] -16% | [5] -14.7% | [6] -18.1%

COc1ccc(Nc2nc3ccccc3nc2C(=O)O)cc1OC
inactive: [1] -23.9% | [2] 12.1% | [3] -9.6% | [4] 6.15% | [5] 26.1% | [6] -33.8%

CCCCCCC1(C=O)NC(=O)NC1=O (centres undefined)
inactive: [1] 4.2% | [2] -12% | [3] -11.2% | [4] -14.1% | [5] -4.6% | [6] -1.35%

NC(=O)[N+](=CC(=S)Nc1ccccc1Cl)C(N)=O
inactive: [1] -43.3% | [2] -43.5% | [3] -36.7% | [4] -15.8% | [5] -33.4% | [6] 34.6%

CCCCNc1ccc(S(=O)(=O)c2ccc(NCCCC)c([N+](=O)[O-])c2)cc1[N+](=O)[O-]
inactive: [1] 19.6% | [2] 6.6% | [3] 15.2% | [4] -1.4% | [5] 2.35% | [6] -9.8%

NC(=O)c1ccc([N+](=O)[O-])cc1
inactive: [1] 6% | [2] -5.15% | [3] 27.1% | [4] -24.8% | [5] -1.4% | [6] 15.3%

COC(=O)c1ccccc1C1CN=NC12Cc1cc(C)ccc1C2=O (centres undefined)
inactive: [1] -3.25% | [2] 14.2% | [3] -10.4% | [4] -34.4% | [5] -3.5% | [6] -14.8%

Cc1cc(Br)ccc1C1=C(O)C(=O)NC1=O
inactive: [1] 5.55% | [2] -10.4% | [3] 10.7% | [4] -32.3% | [5] -1.7% | [6] -5.4%

CCOC(=O)C(Cc1ccc(OCc2ccccc2)c(OCc2ccccc2)c1)(NC=O)C(=O)OCC
inactive: [1] 36.6% | [2] -1.6% | [3] 19.8% | [4] -14.8% | [5] -9.9% | [6] 9%

Cc1ccc(N=Nc2ccc(C)cc2NC(=O)c2ccc(Cl)cc2Cl)cc1
inactive: [1] 9.2% | [2] -9.7% | [3] 9.1% | [4] 4.55% | [5] -1.55% | [6] 18.2%

NCCNc1ncnc2ccc(Cl)cc12
inactive: [1] -30.9% | [2] -13.1% | [3] -22.4% | [4] -30.5% | [5] -38.8% | [6] 5.4%

c1cncc(-c2c3ccccc3cc3ccccc23)c1
inactive: [1] 22.3% | [2] -16% | [3] 2.8% | [4] -8.5% | [5] 4.8% | [6] 5.1%

CN1CCN(S(=O)(=O)C(c2ccccc2)C2(O)CCCCC2)CC1 (centres undefined)
inactive: [1] -1.3% | [2] 10.2% | [3] 9.05% | [4] -6.25% | [5] -8.15% | [6] 12.2%

COc1cccc(/C=C\C(=O)c2ccccc(=O)c2O)c1OC
inactive: [1] 34.5% | [2] 23.4% | [3] 36.8% | [4] -5.4% | [5] 40.5% | [6] 40.9%

COC(=O)c1ccccc1NC(=O)Nc1cccc(Cl)c1C
inactive: [1] 13.8% | [2] -2.25% | [3] 25.2% | [4] 12% | [5] 17.6% | [6] 17.4%

O=C1Oc2ccccc2C(=O)Oc2ccccc2C(=O)Oc2ccccc2C(=O)Oc2ccccc21
inactive: [1] -43.7% | [2] -38.6% | [3] -24.2% | [4] -8.25% | [5] -22.1% | [6] -29.6%

C1=C(N2CCOCC2)CCC(N2CCOCC2)=C1
inactive: [1] -2.85% | [2] 21.9% | [3] 20.8% | [4] 41.9% | [5] -8.65% | [6] -12.2%

CCOP(C)(=O)C(Cc1c[nH]c2ccccc12)C(=O)O (centres undefined)
inactive: [1] -20.7% | [2] -19.7% | [3] 9.9% | [4] 13% | [5] -12.8% | [6] -2.5%

CCOc1c(N=Nc2ccc(Cl)cc2)c(C)nn1C(N)=S
inactive: [1] -19.2% | [2] 16.2% | [3] 12.2% | [4] -12.6% | [5] 36.4% | [6] 44.5%

O=[N+]([O-])c1cc([N+](=O)[O-])c(C(Cl)C(Cl)c2ccccc2)cc1C(Cl)C(Cl)c1ccccc1 (centres undefined)
inactive: [1] 2.4% | [2] 2.55% | [3] -18.9% | [4] 7.65% | [5] 0.6% | [6] -20.4%

CNc1ncnc2[nH]cc([N+](=O)[O-])c12
inactive: [1] 6.45% | [2] 1.95% | [3] 10.1% | [4] 9.05% | [5] 3.9% | [6] 33.6%
